Where “and” joins values, the source holds several entries; their conditions need not be identical. Equal entries are not always repeated. Unmarked numbers belong to inactive results. Calls of active or inactive are those of the source.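 How the source made its calls: active means inhibition at or above 50% relative to wild type and mutant plate controls; inactive means inhibition below 50%.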
Assay: loss of swimming-algae plug formation – whole organism, Chlamydomonas reinhardtii, WT vs cilia-less mutant, absorbance, 96-well, primary screen (AID 463189);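 further: 0% = wild type cc124 cells in DMSO and 100% = ciliumless bld1 mutant cells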
Conditions: Chlamydomonas reinhardtii gravitaxis, OD600 absorbance, 2 days; at 10 µM; stronger effect = higher value

Row | Structure (SMILES) | inhibition
1 | O=C(O)C1CN(CCCP(=O)(O)O)CCN1 (stereo not given) | -0.924%
2 | CC(=O)SCC[N+](C)(C)C | -2.92%
3 | O=C1NCC2(CCN(CCc3ccccc3)CC2)O1 | -9.32%
4 | CNCC(O)c1ccc(O)c(O)c1 (stereo not given) | 4.49%
5 | CC(N)C1CCC(C(=O)Nc2ccncc2)CC1 (stereo not given) | 3.82%
6 | Nc1nc(N)c2nc(CNc3ccc(C(=O)NC(CCC(=O)O)C(=O)O)cc3)cnc2n1 (stereo not given) | 10.5%
7 | CCCCN1CCC(COC(=O)c2cc(Cl)c(N)c3c2OCCO3)CC1 | -6.29%
8 | COc1cc(C(O)CO)ccc1O (stereo not given) | 1.74%
9 | OC[C@H]1NC[C@@H](O)[C@@H]1O | -9.59%
10 | COc1cc(C(O)C(=O)O)ccc1O (stereo not given) | 2.56%
11 | CN(C)CCC(c1ccc(Cl)cc1)c1ccccn1 (stereo not given) | 9.56%
12 | COc1ccc2c(c1)c(CC(=O)N1CCOCC1)c(C)n2C(=O)c1ccc(Cl)cc1 | 6.6%
13 | CCN(CC)CCCC(C)Nc1ccnc2cc(Cl)ccc12 (stereo not given) | 0.95%
14 | O=C(O)C1=CCNCC1 | 0.676%
15 | COC(=O)c1c(-c2cc(OC)c(OC)c(OC)c2)c2ccnc(OCc3ncccn3)c2c(=O)n1Cc1ccnc(C)c1 | -6.21%
16 | COc1cc2c(cc1OC)[C@@H](c1ccccc1)CN(C)CC2 | 8.36%
17 | CCn1ccnc1CC1COc2ccccc2O1 (stereo not given) | 5.81%
18 | CCC1(O)CC2CN(CCc3c([nH]c4ccccc34)[C@@](C(=O)OC)(c3cc4c(cc3OC)N(C)C3[C@]45CCN4CC=C[C@@](CC)([C@@H](OC(C)=O)[C@]3(O)C(=O)OC)[C@H]45)C2)C1 (stereo not given in full) | 4.61%
19 | N[C@@H](Cc1ccc(O)c(O)c1)C(=O)O | 2.49%
20 | N[C@@H]1CONC1=O | 0.59%

Row | Structure (SMILES) | inhibition
21 | Cc1ccc(S(=O)(=O)N[C@@H](Cc2ccccc2)C(=O)CCl)cc1 | -2.77%
22 | CCOC(=O)c1ncn2c1CN(C)C(=O)c1cc(F)ccc1-2 | 1.79%
23 | CC(C)(C)[C@]1(O)CCN2C[C@H]3c4ccccc4CCc4cccc(c43)[C@@H]2C1 | 3.49% and -7.42%
24 | CNC(=O)[C@H]1O[C@@H](n2cnc3c(NCc4cccc(I)c4)ncnc32)C(O)[C@H]1O (stereo not given in full) | 1.77%
25 | Cc1cccc(C(=O)NCN2CCN(c3ccccc3C#N)CC2)c1 | 0.075%
26 | CCC(=O)N1CCN(C(=O)c2ccccc2)CC1 | 0.644%
27 | O=c1[nH]c2cc(C(F)(F)F)ccc2n1-c1cc(C(F)(F)F)ccc1O | -0.852%
28 | S=C(Nc1ccccc1)Nc1nccs1 | 7.29%
29 | Oc1ccc(O)cc1 | 0.661%
30 | Oc1cc(O)cc(/C=C/c2ccc(O)c(O)c2)c1 | 0.047%
31 | CCCn1c(=O)c2[nH]c(-c3ccc(OCC(=O)Nc4ccc(C#N)cc4)cc3)nc2n(CCC)c1=O | 4.77%
32 | CN1C[C@H](C(=O)N[C@]2(C)O[C@@]3(O)[C@@H]4CCCN4C(=O)[C@H](Cc4ccccc4)N3C2=O)C[C@@H]2c3cccc4[nH]cc(c34)C[C@H]21 | -12.5%
33 | NCCc1ccc(O)c(O)c1 | -0.97%
34 | O=C(Nc1cc(C(=O)Nc2ccc(S(=O)(=O)O)cc2S(=O)(=O)O)cc(C(=O)Nc2ccc(S(=O)(=O)O)cc2S(=O)(=O)O)c1)Nc1cc(C(=O)Nc2ccc(S(=O)(=O)O)cc2S(=O)(=O)O)cc(C(=O)Nc2ccc(S(=O)(=O)O)cc2S(=O)(=O)O)c1 | 10.7%
35 | NCCc1cnc[nH]1 | 2.56%
36 | NC(N)=NCCCCN=C(N)N | -4.67%
37 | Cc1cc(N)c2ccccc2[n+]1CCCCCCCCCC[n+]1c(C)cc(N)c2ccccc21 | 147% (active)
38 | COc1nc(C)nc(Cl)c1NC1=NCCN1 | 1.2%
39 | CCCCN1CCC(n2c(=O)[nH]c3ccccc32)CC1 | 4.67%
40 | NCC(O)c1ccc(O)c(O)c1 (stereo not given) | -2.37%

— PubChem BioAssay
